# Results reported in PubChem BioAssay (NCI).
# Compounds without any hit were thinned out: in the full panel of roughly 83,000, 20% have a hit.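 For each line, cells grew in 96-well plates with the test compound present at a single concentration for 48 hours.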 A number with no mark means an inactive call. The source made the active and inactive calls. Rule for the calls: active = growth percent below 10; inactive = the rest.
# Tests used:
# Test in all cases: NCI-60 one-dose screen, 48 h (100 = growth as untreated, 0 = no growth, -100 = all killed)
# Details in all cases: 10 µM unless noted
# HCT-15 colon = system: HCT-15 colon
# HT29 colon = system: HT29 colon
# SNB-75 CNS = system: SNB-75 CNS
# SNB-19 CNS = system: SNB-19 CNS
# U251 CNS = system: U251 CNS
# PC-3 prostate = system: PC-3 prostate
# SK-MEL-5 melanoma = system: SK-MEL-5 melanoma
# UACC-62 melanoma = system: UACC-62 melanoma
# LOX IMVI melanoma = system: LOX IMVI melanoma
# SK-MEL-28 melanoma = system: SK-MEL-28 melanoma
Structure (SMILES),growth (HCT-15 colon),growth (HT29 colon),growth (SNB-75 CNS),growth (SNB-19 CNS),growth (U251 CNS),growth (PC-3 prostate),growth (SK-MEL-5 melanoma),growth (UACC-62 melanoma),growth (LOX IMVI melanoma),growth (SK-MEL-28 melanoma)
CNC(=O)c1c(NC(=O)c2ccc(C(C)C)cc2)sc2c1CCC(=O)C2,-40.7% (active),3.51% (active),-11.9% (active),8.7% (active),-20.2% (active),-40% (active),-71.4% (active),-54.7% (active),1.13% (active),-32.1% (active)
O=C(N/N=C/c1ccc([N+](=O)[O-])o1)c1ccc(O)cc1,42.9%,17.1%,84.7%,54%,34%,87.4%,2.57% (active),47.5%,12.9%,77.7%
C=C[C@H]1CCC/C=C/[C@@H]2C[C@H](O)C[C@H]2[C@H](O)/C=C/C(=O)O1,5.82% (active),-51.5% (active),25.8%,22.3%,14.6%,15.1%,-77.7% (active),5.56% (active),-99.1% (active),7.46% (active)
O=C(O/C(=C/c1ccccc1)C(F)(F)F)c1ccccc1,114%,110%,92.7%,110%,102%,104%,102%,100%,99.1%,116%
O=C(CC(=O)c1ccccc1F)Nc1ccc([N+](=O)[O-])cc1,87.8%,91.8%,79.1%,96.9%,94.7%,98.3%,86.4%,80.1%,99.7%,100%
O=C(Nc1ccc([N+](=O)[O-])cc1)c1cc2ccccc2cc1O,0.0174% (active),24.4%,-6.38% (active),23.7%,2.66% (active),-11.2% (active),-86.8% (active),-28.8% (active),-1.01% (active),7.4% (active)
CC(C)c1cccc(C#N)c1,113%,104%,83.7%,99%,94.8%,85.5%,92.3%,102%,95.3%,105%
COc1ccc(-c2nc3ccccc3n3cccc23)cc1,142%,107%,107%,140%,100%,78.6%,99%,88.3%,90%,111%
COc1cnc2c(c1)C(=O)c1c-2n(CCCN2CCCC2)c(=O)c2cc(Cl)ccc12,39.4%,-72.8% (active),19.2%,28.7%,20.1%,20.4%,14.7%,21.1%,12.5%,85.1%
O=C(NNC(=O)c1cccc(Cl)c1)c1ccccc1,114%,104%,99.4%,119%,100%,91.1%,101%,123%,105%,119%
COc1cccc(N2CCN(c3ncnc4cc[nH]c34)CC2)c1,83%,73.2%,84%,66.2%,66.9%,53%,-0.321% (active),58.8%,51.6%,80.8%
COc1cc(/C=C/c2cc(/C=C/c3ccc(O)c(OC)c3)n(C(=O)c3ccccc3Br)n2)ccc1O,16.2%,0.381% (active),27.3%,36.2%,35.1%,12.9%,-1.91% (active),3.48% (active),9.29% (active),28.6%
Nc1cc(C(=O)O)cc(C(=O)O)c1,111%,97.2%,99.2%,111%,108%,96.8%,108%,104%,115%,115%
